Results filed as inconclusive are left out. Active and inactive are the calls of the source. The calls were made as follows, unless noted: active = hit-call score of the fitted dose curve at least 0.9, where 1 is the maximum; inactive = score below 0.9.
How the values were obtained:
[1] = ATG_M_32_TRANS: Attagene TRANS-FACTORIAL HepG2 Assay for M32 Transcription Factor (Internal Marker) (AID 2282984; active = hit-call score of the fitted dose curve at least 0.9, where 1 is the maximum); details: HepG2 Attagene TRANS M32 internal marker reporter
In short: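 HepG2 cells transiently transfected with GAL4-UAS reporter units, dosed for 24 hours. Reporter mRNA quantified by RT-PCR, 6-FAM labelling, HpaI digestion and capillary electrophoresis; internal-marker signal fitted upward relative to DMSO.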

[2] = biological target: Transcriptional activator Myb (Homo sapiens) (UniProt P10242); assay: ATG_Myb_CIS: Attagene CIS-FACTORIAL HepG2 Assay for human Myeloblastosis (Myb) Proto-Oncogene Transcription Factor (AID 2282986); details: HepG2 Attagene CIS-FACTORIAL Myb reporter transcription; actives raise or lower the signal
Transcriptional activator Myb (Homo sapiens), sequence (P10242 whole entry, looked up): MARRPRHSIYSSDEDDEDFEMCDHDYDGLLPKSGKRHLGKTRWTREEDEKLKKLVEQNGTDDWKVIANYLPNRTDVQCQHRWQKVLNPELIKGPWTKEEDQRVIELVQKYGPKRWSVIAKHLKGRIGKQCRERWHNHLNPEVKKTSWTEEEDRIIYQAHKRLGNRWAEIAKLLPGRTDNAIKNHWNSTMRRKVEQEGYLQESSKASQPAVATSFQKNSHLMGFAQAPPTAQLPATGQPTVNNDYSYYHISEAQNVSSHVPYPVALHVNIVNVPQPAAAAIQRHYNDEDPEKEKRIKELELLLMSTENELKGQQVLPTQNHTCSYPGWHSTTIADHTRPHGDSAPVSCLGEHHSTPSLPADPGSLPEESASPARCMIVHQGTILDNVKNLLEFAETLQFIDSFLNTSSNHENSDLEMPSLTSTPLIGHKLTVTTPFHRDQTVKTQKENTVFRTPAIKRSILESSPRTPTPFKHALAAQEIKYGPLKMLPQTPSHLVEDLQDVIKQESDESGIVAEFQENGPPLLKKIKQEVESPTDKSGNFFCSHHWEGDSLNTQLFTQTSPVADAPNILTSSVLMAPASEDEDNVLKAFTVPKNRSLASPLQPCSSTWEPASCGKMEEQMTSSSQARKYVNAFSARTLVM
In short: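 Reporter transcript levels, quantified by fluorescent RT-PCR and capillary electrophoresis, serve as the read-out. Transfected HepG2 cells carrying cis-promoter reporter units are dosed for 24 hours, and curves are fitted bidirectionally against DMSO controls.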

[3] = biological target: Nuclear respiratory factor 1 (Homo sapiens) (UniProt Q16656); assay: ATG_NRF1_CIS: Attagene CIS-FACTORIAL HepG2 Assay for human Nuclear Respiratory Factor 1 (NRF1) Orphan Gene (AID 2282987); details: HepG2 NRF1 cis-element reporter, Attagene multiplex; actives raise or lower the signal
Nuclear respiratory factor 1 (Homo sapiens), sequence (Q16656 whole entry, looked up): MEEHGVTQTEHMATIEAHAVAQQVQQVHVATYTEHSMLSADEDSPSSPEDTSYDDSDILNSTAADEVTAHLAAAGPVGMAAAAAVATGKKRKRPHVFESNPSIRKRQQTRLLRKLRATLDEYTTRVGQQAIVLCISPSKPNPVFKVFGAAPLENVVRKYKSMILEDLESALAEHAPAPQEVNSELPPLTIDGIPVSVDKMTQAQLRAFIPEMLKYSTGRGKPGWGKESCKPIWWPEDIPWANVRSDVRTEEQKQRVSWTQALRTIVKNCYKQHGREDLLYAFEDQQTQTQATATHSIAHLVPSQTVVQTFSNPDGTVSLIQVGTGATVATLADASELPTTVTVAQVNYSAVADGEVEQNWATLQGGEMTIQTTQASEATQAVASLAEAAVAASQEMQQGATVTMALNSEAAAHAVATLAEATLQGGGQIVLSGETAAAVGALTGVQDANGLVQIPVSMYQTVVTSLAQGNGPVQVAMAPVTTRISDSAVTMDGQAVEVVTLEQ
In short: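 Multiplexed cis-reporter assay, HepG2 cells, 24 h treatment. Total RNA → oligo(dT) RT → PCR with reporter-specific primers → 6-FAM primer extension → HpaI cut → CE. Bidirectional fit vs DMSO.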

[4] = ATG_NFI_CIS: Attagene CIS-FACTORIAL HepG2 Assay for human Nuclear Factor I (NFI) (AID 2282989); details: HepG2 cis-regulatory reporter, NFI response element transcription; actives raise or lower the signal
In short: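 Reporter transcription driven by endogenous transcription factors in HepG2 cells; 24 h treatment. Quantitation by labelled RT-PCR fragments on capillary electrophoresis, gain- or loss-of-signal relative to DMSO.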

[5] = biological target: Myc proto-oncogene protein (Homo sapiens) (UniProt P01106); assay: ATG_Myc_CIS: Attagene CIS-FACTORIAL HepG2 Assay for human Myelocytomatosis (Myc) Proto-Oncogene Transcription Factor (AID 2282990); details: HepG2, Attagene cis-reporter transcription factor activity; actives raise or lower the signal
Myc proto-oncogene protein (Homo sapiens), sequence (P01106 whole entry, looked up, the tested form may be a part): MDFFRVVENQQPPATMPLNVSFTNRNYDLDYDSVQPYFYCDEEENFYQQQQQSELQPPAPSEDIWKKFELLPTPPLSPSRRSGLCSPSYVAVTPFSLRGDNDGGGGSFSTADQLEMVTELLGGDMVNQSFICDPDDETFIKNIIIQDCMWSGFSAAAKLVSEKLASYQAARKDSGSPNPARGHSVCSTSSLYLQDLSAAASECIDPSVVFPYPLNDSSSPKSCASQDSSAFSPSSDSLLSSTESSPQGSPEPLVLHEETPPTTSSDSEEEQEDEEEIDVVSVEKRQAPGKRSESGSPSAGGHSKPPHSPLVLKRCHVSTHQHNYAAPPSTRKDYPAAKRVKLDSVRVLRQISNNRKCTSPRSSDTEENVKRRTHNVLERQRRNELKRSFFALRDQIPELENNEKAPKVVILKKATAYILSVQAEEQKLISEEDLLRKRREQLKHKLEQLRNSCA
In short: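 Fluorescence intensity of reporter-specific cDNA fragments, separated by capillary electrophoresis, gives the signal. Transfected HepG2 cells carrying cis-promoter reporter constructs are incubated with compound for 24 h; DMSO serves as baseline.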

[6] = ATG_NRF2_ARE_CIS: Attagene CIS-FACTORIAL HepG2 Assay for human Nuclear Factor Erythroid 2 Related Factor 2 (NFR2) response to Antioxidant Response Elements (ARE) (AID 2282992); details: HepG2 Attagene ARE/NRF2 reporter, transcription factor activity; actives raise or lower the signal;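 as to AC50: reporter mRNA level measured by RT-PCR and capillary electrophoresis fluorescence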
In short: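 Transient MRTU transfection of HepG2; 24 h compound exposure; TriZol RNA, RT with oligo(dT), PCR, 6-FAM primer extension, HpaI cut, CE. Bidirectional fit vs DMSO.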

[7] = ATG_Oct_MLP_CIS: Attagene CIS-FACTORIAL HepG2 Assay for human Octamer-Binding Transcription Factor (Oct) (AID 2282993); details: HepG2 Attagene cis-factorial Oct reporter, mRNA; actives raise or lower the signal
In short: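 Transfected HepG2 cells, 24 h treatment. Reporter mRNA quantified by RT-PCR–capillary electrophoresis; bidirectional fitting against DMSO.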

[8] = biological target: human Peroxisome Proliferator-activated Receptor alpha (PPARa), PPARA (gene 5465) (UniProt Q07869); assay: ATG_PPARa_TRANS: Attagene TRANS-FACTORIAL HepG2 Assay for human Peroxisome Proliferator-activated Receptor alpha (PPARa) (AID 2283001; active = hit-call score of the fitted dose curve at least 0.9, where 1 is the maximum)
human Peroxisome Proliferator-activated Receptor alpha (PPARa), PPARA (gene 5465), sequence (Q07869 whole entry, looked up, the tested form may be a part): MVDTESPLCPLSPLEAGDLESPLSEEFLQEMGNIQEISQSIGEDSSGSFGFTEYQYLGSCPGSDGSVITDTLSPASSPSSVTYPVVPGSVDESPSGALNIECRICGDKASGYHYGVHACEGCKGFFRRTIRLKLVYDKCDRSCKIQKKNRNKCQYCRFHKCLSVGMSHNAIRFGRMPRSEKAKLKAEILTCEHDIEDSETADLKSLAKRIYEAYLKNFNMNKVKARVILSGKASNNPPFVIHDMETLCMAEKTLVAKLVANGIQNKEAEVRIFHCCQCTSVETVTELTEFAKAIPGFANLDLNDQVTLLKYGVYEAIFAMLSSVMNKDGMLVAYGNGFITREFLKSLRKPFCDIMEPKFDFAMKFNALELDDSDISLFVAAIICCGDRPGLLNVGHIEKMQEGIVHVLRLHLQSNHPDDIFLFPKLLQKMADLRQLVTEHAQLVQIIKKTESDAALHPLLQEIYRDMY
In short: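 HepG2 cells transiently transfected with multiplexed GAL4-UAS reporters driven by exogenous chimeric NR-Gal4 proteins; reporter mRNA measured after 24 h dosing. Read-out by RT-PCR, 6-FAM labelling, HpaI digestion and capillary electrophoresis; gain of signal versus DMSO.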

[9] = ATG_NF_kB_CIS: Attagene CIS-FACTORIAL HepG2 Assay for human Nuclear Factor Kappa B (NF-kB) (AID 2282991); details: HepG2 Attagene cis-factorial NF-kB reporter mRNA; actives raise or lower the signal
In short: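 Transient MRTU transfection of human HepG2 liver cells → 24 h chemical exposure → total RNA, oligo(dT) RT → PCR, 6-FAM primer extension, HpaI digest 2 h 37 C → CE fragment analysis. Bidirectional fitting, DMSO negative control.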

[10] = biological target: Cellular tumor antigen p53 (Homo sapiens) (UniProt P04637); assay: ATG_p53_CIS: Attagene CIS-FACTORIAL HepG2 Assay for human p53 Transcription Factor (AID 2282994); details: HepG2 p53 cis-element reporter, Attagene mRNA; actives raise or lower the signal
Cellular tumor antigen p53 (Homo sapiens), sequence (P04637 whole entry, looked up): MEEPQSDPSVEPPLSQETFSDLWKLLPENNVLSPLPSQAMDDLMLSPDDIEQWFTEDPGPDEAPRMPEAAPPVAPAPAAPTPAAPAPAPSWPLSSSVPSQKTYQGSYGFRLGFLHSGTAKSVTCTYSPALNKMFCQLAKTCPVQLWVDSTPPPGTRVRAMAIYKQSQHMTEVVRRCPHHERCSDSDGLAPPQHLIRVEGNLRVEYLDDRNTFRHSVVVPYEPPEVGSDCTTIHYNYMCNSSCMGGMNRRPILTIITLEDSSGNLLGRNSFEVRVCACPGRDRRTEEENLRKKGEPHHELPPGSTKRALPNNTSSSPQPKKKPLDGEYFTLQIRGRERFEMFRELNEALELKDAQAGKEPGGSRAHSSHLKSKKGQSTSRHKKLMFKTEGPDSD
In short: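 HepG2, transient MRTU transfection (cis promoter elements, endogenous TFs); 24 h dosing; RNA isolation, RT-PCR, 6-FAM primer extension, HpaI digest, CE fluorescence; bidirectional fit vs DMSO.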

[11] = biological target: Nuclear receptor subfamily 4 group A member 2 (Homo sapiens) (UniProt P43354); assay: ATG_NURR1_TRANS: Attagene TRANS-FACTORIAL HepG2 Assay for human Nuclear Receptor Related Protein 1 (NURR1) (AID 2282985; active = hit-call score of the fitted dose curve at least 0.9, where 1 is the maximum); details: HepG2 Attagene TRANS reporter, mRNA readout
Nuclear receptor subfamily 4 group A member 2 (Homo sapiens), sequence (P43354 whole entry, looked up, the tested form may be a part): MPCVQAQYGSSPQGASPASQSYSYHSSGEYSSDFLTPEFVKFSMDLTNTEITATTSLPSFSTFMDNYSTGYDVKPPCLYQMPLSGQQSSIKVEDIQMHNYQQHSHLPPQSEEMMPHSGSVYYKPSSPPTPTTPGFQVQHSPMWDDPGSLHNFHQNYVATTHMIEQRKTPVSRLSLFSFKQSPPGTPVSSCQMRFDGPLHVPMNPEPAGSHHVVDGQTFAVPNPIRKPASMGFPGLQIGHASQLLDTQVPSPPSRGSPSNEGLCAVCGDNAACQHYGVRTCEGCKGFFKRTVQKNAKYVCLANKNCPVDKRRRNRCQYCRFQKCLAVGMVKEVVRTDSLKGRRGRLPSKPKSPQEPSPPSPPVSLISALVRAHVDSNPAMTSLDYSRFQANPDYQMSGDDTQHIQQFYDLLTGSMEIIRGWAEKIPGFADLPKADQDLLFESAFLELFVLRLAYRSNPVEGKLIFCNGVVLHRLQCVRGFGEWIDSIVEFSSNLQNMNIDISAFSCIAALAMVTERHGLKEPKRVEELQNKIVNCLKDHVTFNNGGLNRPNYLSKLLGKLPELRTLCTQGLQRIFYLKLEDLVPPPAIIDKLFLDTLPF
In short: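 HepG2 cells transiently transfected with NURR1-Gal4 chimera and GAL4-UAS reporter units; after 24 hr compound exposure, reporter mRNA quantified by RT-PCR and capillary electrophoresis; gain of signal fitted against DMSO.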

[12] = BSK_3C_TissueFactor: BioMAP Diversity Plus: 3C Assay for Tissue Factor Biomarker Activity (AID 2282997); details: BioMAP 3C HUVEC, tissue factor biomarker readout; actives raise or lower the signal
In short: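 HUVEC were treated 24 h, then surface tissue factor measured by ELISA and fitted bidirectionally against DMSO. Parallel SRB total-protein staining assessed overt cytotoxicity at the same time point.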

[13] = BSK_3C_uPAR: BioMAP Diversity Plus: 3C Assay for Urokinase-type plasminogen activator receptor (uPAR) Biomarker Activity (AID 2282998); details: BioMAP 3C HUVEC, uPAR biomarker ELISA; actives raise or lower the signal
In short: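 Readout: ELISA for surface uPAR. System: human umbilical vein endothelial primary cells, 24 h after chemical exposure. Analysis: bidirectional fit, DMSO baseline.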

[14] = BSK_3C_VCAM1: BioMAP Diversity Plus: 3C Assay for Vascular cell adhesion molecule 1 (VCAM1) Biomarker Activity (AID 2282999); details: BioMAP 3C HUVEC, VCAM1 ELISA, cytokine-stimulated; actives raise or lower the signal
In short: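 Human umbilical vein endothelial cells (3C system), biomarker read by ELISA 24 h after dosing; bidirectional fit against DMSO baseline. Cytotoxicity tracked by SRB total-protein staining in parallel cultures at biomarker time.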

[15] = BSK_4H_Eotaxin3: BioMAP Diversity Plus: 4H Assay for Eotaxin 3 Biomarker Activity (AID 2283000); details: primary human endothelial cells (HUVEC); actives raise or lower the signal;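 also: CCL26 protein level quantified by ELISA in parallel with SRB cytotoxicity check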
In short: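 Eotaxin-3 (CCL26) levels were measured by ELISA in HUVEC primary cultures 24 h post-dosing. Gain or loss of signal was fitted in both directions, with DMSO serving as baseline and negative control.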

[16] = ATG_M_06_TRANS: Attagene TRANS-FACTORIAL HepG2 Assay for M06 Transcription Factor (Internal Marker) (AID 2282983; active = hit-call score of the fitted dose curve at least 0.9, where 1 is the maximum); details: HepG2 Attagene TRANS M06 internal marker reporter
In short: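 HepG2 cells transiently transfected with GAL4-UAS multiple reporter units, dosed 24 h. Reporter RNA reverse-transcribed, PCR-amplified, 6-FAM-labeled, HpaI-digested and quantified by capillary electrophoresis; this internal-marker signal fitted upward relative to DMSO.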

## Cn1sccc1=O
[1]
  outcome: inactive
[2]
  outcome: inactive
[3]
  AC50: 170 µM (active)
[4]
  AC50: 163 µM (active)
[5]
  AC50: 187 µM (active)
[6]
  AC50: 161 µM (active)
[7]
  AC50: 171 µM (active)
[8]
  outcome: inactive

## CC=O
[2]
  outcome: inactive
[3]
  outcome: inactive
[4]
  outcome: inactive
[9]
  outcome: inactive
[6]
  outcome: inactive
[7]
  outcome: inactive
[10]
  outcome: inactive

## NCCN
[1]
  outcome: inactive
[11]
  outcome: inactive
[2]
  outcome: inactive
[3]
  outcome: inactive
[4]
  outcome: inactive
[6]
  outcome: inactive
[7]
  outcome: inactive
[10]
  outcome: inactive

## Clc1ccc2c(Cl)ccnc2c1
[1]
  outcome: inactive
[2]
  outcome: inactive
[3]
  outcome: inactive
[4]
  outcome: inactive
[5]
  outcome: inactive
[9]
  outcome: inactive
[6]
  AC50: 3.21 µM (active)
[7]
  outcome: inactive
[10]
  outcome: inactive

## O=C(CCCN1CCC(O)(c2ccc(Cl)cc2)CC1)c1ccc(F)cc1
[2]
  outcome: inactive
[5]
  outcome: inactive
[7]
  AC50: 47.9 µM (active)
[10]
  AC50: 46.2 µM (active)
[12]
  AC50: 15.6 µM (active)
[13]
  AC50: 20 µM (active)
[14]
  outcome: inactive
[15]
  outcome: inactive
[8]
  outcome: inactive

## CCCCCC(C)OC(=O)COc1ccc(Cl)c2cccnc12 (stereo unspecified)
[16]
  outcome: inactive
[2]
  outcome: inactive
[3]
  outcome: inactive
[4]
  outcome: inactive
[5]
  outcome: inactive
[6]
  AC50: 42.4 µM (active)
[7]
  outcome: inactive
[10]
  outcome: inactive
[8]
  outcome: inactive

## N=C(N)c1ccc(OCCCCCOc2ccc(C(=N)N)cc2)cc1
[2]
  outcome: inactive
[3]
  outcome: inactive
[4]
  outcome: inactive
[5]
  outcome: inactive
[9]
  AC50: 87.5 µM (active)
[6]
  AC50: 0.732 µM (active)
[7]
  AC50: 34.4 µM (active)
[12]
  outcome: inactive
[13]
  AC50: 7.78 µM (active)
[14]
  outcome: inactive
[15]
  outcome: inactive
[8]
  outcome: inactive

## NC(C(F)(F)F)C(F)(F)F
[1]
  outcome: inactive
[11]
  outcome: inactive
[2]
  outcome: inactive
[3]
  outcome: inactive
[4]
  outcome: inactive
[5]
  outcome: inactive
[9]
  outcome: inactive
[6]
  outcome: inactive
[7]
  outcome: inactive
[10]
  outcome: inactive
[8]
  outcome: inactive

## FCOC(C(F)(F)F)C(F)(F)F
[2]
  outcome: inactive
[3]
  outcome: inactive
[4]
  outcome: inactive
[9]
  outcome: inactive
[6]
  outcome: inactive
[7]
  outcome: inactive
[8]
  outcome: inactive

## c1cc2cccc3c4cccc5cccc(c(c1)c23)c54
[16]
  outcome: inactive
[11]
  outcome: inactive
[2]
  outcome: inactive
[3]
  outcome: inactive
[4]
  outcome: inactive
[5]
  outcome: inactive
[9]
  outcome: inactive
[6]
  AC50: 19.8 µM (active)
[7]
  outcome: inactive
[10]
  outcome: inactive
[8]
  outcome: inactive
